Screens: PubChem, Corson Lab, School of Medicine, Indiana University
FECH inh – inhibitors of human ferrochelatase, primary screen, biochemical, purified FECH, Ni-mesoporphyrin absorbance; Ferrochelatase, mitochondrial (Homo sapiens), P22830; Ni-mesoporphyrin absorbance 550 nm; 20,000 tested, 3.3% active; calls only at 10 µM (by protocol);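 active = enzyme reaction rate more than 3 SD below the solvent-only control wells on the same plate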;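 also: lower slope than DMSO wells means FECH inhibition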
Target sequence (P22830 whole entry, looked up): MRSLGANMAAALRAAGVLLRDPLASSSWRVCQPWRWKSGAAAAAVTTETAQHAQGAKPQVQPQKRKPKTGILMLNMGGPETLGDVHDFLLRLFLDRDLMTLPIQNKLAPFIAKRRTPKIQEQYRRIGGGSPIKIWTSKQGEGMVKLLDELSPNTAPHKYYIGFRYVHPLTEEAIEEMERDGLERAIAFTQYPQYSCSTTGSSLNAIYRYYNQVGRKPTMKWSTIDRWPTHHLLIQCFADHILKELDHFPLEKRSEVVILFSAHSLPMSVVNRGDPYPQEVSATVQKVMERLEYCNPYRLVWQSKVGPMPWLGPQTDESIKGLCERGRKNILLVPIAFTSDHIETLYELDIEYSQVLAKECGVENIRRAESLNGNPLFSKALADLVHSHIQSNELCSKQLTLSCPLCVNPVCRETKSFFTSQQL
Each line names hits and unclear results; the compound was inactive in the other large screens. This is one part of a sample in which hits are shown more often than they occur.

COc1ccc(OC)c(NC(=O)CN2CCCN(Cc3ccc(Cl)cc3)S2(=O)=O)c1	none
CCc1nc2nc(C)[nH]n2c(=O)c1NC(=O)Nc1ccc(C)c(Cl)c1	none
NC(=O)c1ccccc1NC(=O)c1ccc(=O)n(Cc2ccc(Cl)cc2)c1	none
Cc1nc(NCC(=O)NC(C)(C)C)cc(C2CCNCC2)n1	none
Cc1cc(Nc2ccc(OC(=O)c3ccncc3)cc2)n2nc(-c3cccnc3)nc2n1	none
Cc1cccc(N2C(=O)N(Cc3ccc(C)c(C)c3)c3ccccc3S2(=O)=O)c1	FECH inh active
COc1ccc(Nc2cc(C)nc(Nc3ccc(NC(=O)c4cc(Cl)ccc4OC)cc3)n2)cc1	none
COc1ccc(NC(=O)CN2CCN(Cc3ccccc3C)S2(=O)=O)cc1Cl	none
COc1ccc(Nc2nc(NCC(C)O)nc3c2cnn3-c2ccccc2)cc1 (stereo not given)	FECH inh active
COc1ccc(NC(=O)N2CCN(Cc3nc4cccnc4n3-c3cc(C)cc(C)c3)CC2)cc1OC	none
CCCCOc1ccc(S(=O)(=O)N2CCN(c3nc(C)cc(N(C)C)n3)CC2)cc1	none
COc1ccccc1NC(=O)CN1CCCN(Cc2ccccc2)S1(=O)=O	none
CCCc1cc(=O)n2[nH]c(CNc3ccccc3CC)nc2n1	FECH inh active
COCCn1c(CNS(=O)(=O)c2ccc(C(C)C)cc2)nc2cccnc21	none
Cc1ccc(N2C(=O)N(Cc3cc(F)cc(F)c3)c3ccccc3S2(=O)=O)cc1	FECH inh active
CC(C)NC(=O)c1ccccc1NC(=O)CN1c2ccc(C(C)C)cc2-c2ccccc2S1(=O)=O	none
CCn1c(C2CCCN(C(=O)c3cc(C(C)C)oc3C)C2)n[nH]c1=O (stereo not given)	none
Cc1ccc(N2C(=O)N(Cc3cc(=O)n4ccccc4n3)c3ccccc3S2(=O)=O)cc1	none
CCOC(=O)CCc1c(C)nc2nc(CNc3cccc(C(F)(F)F)c3)[nH]n2c1=O	FECH inh active
CCOc1ccccc1CNC(=O)COc1nc(CC)nc2onc(-c3ccc(F)cc3)c12	none
Cc1oc(-c2ccc(OC(C)C)cc2)nc1CSc1nc2c(c(=O)[nH]1)CCCC2	none
Cc1ccc(C2=CC(c3ccc(F)cc3)n3nc(NS(=O)(=O)c4ccccc4)nc3N2)cc1 (stereo not given)	none
Cc1ccc(-n2c(CN3CCN(S(=O)(=O)c4ccc(F)cc4)CC3)nc3cccnc32)cc1	none
COc1ccc(CN2CCC(Cc3nnc(SC)n3C)CC2)cn1	none
Cc1ccc(CN2CCCN(Cc3c(C)cc(C)cc3C)S2(=O)=O)cc1	none
Cc1ccc(NC(=O)CN2CCN(Cc3cccc(C)c3)S2(=O)=O)cc1	FECH inh active
Cc1cccc(NCc2cc(=O)n3[nH]c(NCc4ccccc4)nc3n2)c1	none
Cc1ccc(C2=CC(c3ccccc3Cl)n3nc(NS(C)(=O)=O)nc3N2)cc1 (stereo not given)	none
CCOC(=O)c1cc2ccsc2n1C(C)C(=O)Nc1ccccc1C (stereo not given)	none
Cc1cc(C)cc(-n2c(CN3CCN(S(=O)(=O)c4ccc(C)cc4C)CC3)nc3cccnc32)c1	none
CCOC(=O)CCc1c(C)nc2nc(CNc3cccc(Cl)c3)[nH]n2c1=O	FECH inh active
COc1ccc(CN2CCCN(CC(=O)Nc3ccc4c(c3)OCCO4)S2(=O)=O)cc1	none
O=C(NCC(=O)N1CCC(c2nc(-c3ccccc3)no2)CC1)c1cccs1	none
CCC(=O)Nc1ccccc1-c1nnc(SCC(=O)Nc2cc(C)ccc2C)[nH]c1=O	none
CC(C)(C)c1ccc(-c2nc3nc(CNc4ccc(Br)cc4)cc(=O)n3[nH]2)cc1	none
Cc1ccccc1-c1nc2nc(CNc3cccc(Cl)c3)cc(=O)n2[nH]1	none
CCc1ccccc1NCc1nc2nc3c(c(=O)n2[nH]1)CCC3	FECH inh active
CCOc1ccc(-c2nc(CSc3nc(-c4cccc(OC)c4)cc(=O)[nH]3)c(C)o2)cc1	none
CCN(CC)C(=O)c1ccccc1NC(=O)CN1c2ccc(F)cc2-c2ccccc2S1(=O)=O	FECH inh active
CCOC(=O)CCc1c(C)nc2nc(CNc3ccc(F)cc3)[nH]n2c1=O	none
CC(=O)Nc1ccc(Cl)c(C(=O)NCC(C)Oc2cccnc2)c1 (stereo not given)	none
CCN1C(SCC(=O)Nc2cc(C)ccc2OC)=NS(=O)(=O)c2ccccc21	FECH inh active
CCOc1ccc(-c2cnc(-c3cnc(-c4ccccn4)nc3)[nH]2)cc1	none
O=S(=O)(Nc1nc2n(n1)C(c1ccc(F)cc1)C=C(c1ccccc1)N2)c1ccc(Cl)cc1 (stereo not given)	none
Cc1cccc(CN2CCN(CC(=O)Nc3ccc(C)c(C)c3)S2(=O)=O)c1	FECH inh active
O=S(=O)(NCCn1c(C(F)(F)F)nc2cccnc21)c1ccccc1	none
Cc1ccc(NC(=O)CN2CCN(Cc3ccccc3)S2(=O)=O)cc1	none
O=S(=O)(NCc1nc2cccnc2n1C1CC1)c1ccc(Cl)cc1	none
Cc1ccc(S(=O)(=O)Nc2cnc(N3CC=C(c4ccccc4C)CC3)c(C(=O)O)c2)cc1	FECH inh active
CCOC(=O)c1cc2ccsc2n1CC(=O)N(CC)c1ccccc1	FECH inh active
COc1ccc(S(=O)(=O)N2CCN(Cc3nc4cccnc4n3-c3ccc(C)cc3)CC2)cc1	none
O=C(COCc1ccccc1)N1[C@H]2CCNC[C@@H]1CC2	none
Cn1c(=O)c(C(=O)N2CCN(c3ccc(Cl)cc3)CC2)nc2ccccc21	none
